Data from PubChem BioAssay (Tox21).
Several values for one entry are separate records, joined by “and”; a condition that tells them apart may be missing. Equal entries are not always repeated. Records with an inconclusive call do not appear. The source holds several records for some structures; these can differ, active in one and inactive in another. Activity calls are given as the source filed them. Unless noted, calls follow the shape of the dose curve; as a rule, active = well fitted curve in the direction sought with a large enough effect in the repeat runs; inconclusive = weak or mixed curves; inactive = no such curve, though single readings can be large; an effect the other way counts as inactive or inconclusive.

Assays:
[1] = qHTS assay to test for compound auto fluorescence at 535 nm (green) in HEK293 cells (AID 720680)
[2] = qHTS assay to test for compound auto fluorescence at 460 nm (blue) in HEK293 cell free culture (AID 720681)
How it was run: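 Blue fluorescence (Ex 405/Em 460 nm, triamterene-equivalent) was read immediately after pin transfer of compound or DMSO into medium (DMEM, 10% FBS) without cells.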

[3] = qHTS assay to test for compound auto fluorescence at 535 nm (green) in HEK293 cell free culture (AID 720682)
How it was run: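 No cells present: wells hold DMEM supplemented with 10% FBS, into which compound or vehicle is pinned. Green emission is then recorded (485 nm excitation, 535 nm emission) and scaled to fluorescein.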

[4] = qHTS assay to test for compound auto fluorescence at 590 nm (red) in HEK293 cell free culture (AID 720683)
How it was run: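 Red-channel autofluorescence of compounds in culture medium (DMEM, 10% FBS), no cells, measured at 540/590 nm. Rose Bengal sodium is the reference fluorophore for equivalence.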

[5] = qHTS assay to test for compound auto fluorescence at 590 nm (red) in HepG2 cell free culture (AID 720684)
How it was run: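 Cell-free; medium MEM + 10% FBS; compound or DMSO added by pintool; read Ex 540/Em 590 nm; Rose Bengal sodium as red reference fluorophore.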

[6] = qHTS assay to test for compound auto fluorescence at 535 nm (green) in HepG2 cell free culture (AID 720686)
[7] = qHTS assay to test for compound auto fluorescence at 460 nm (blue) in HepG2 cells (AID 720687)
How it was run: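 Blue-channel autofluorescence (Ex/Em 405/460 nm, triamterene-equivalent) was measured after 1 hr compound exposure at 37 C, 5% CO2. Cells were HepG2, plated overnight at 37 C in MEM plus 10% FBS.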

[8] = qHTS assay to identify small molecule antagonists of the glucocorticoid receptor (GR) signaling pathway - cell viability counter screen (AID 720693); also: nearly all actives have a fitted effect of over 55% in size
[9] = qHTS assay for identifying genotoxic compounds that show differential cytotoxicity against isogenic chicken DT40 cell lines with known DNA damage response pathways - wild type cell line (AID 743012); also: nearly all actives have a fitted effect of over 60% in size; also: potency is read from the fitted curve at half-maximal effect
How it was run: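 300 wt DT40 cells/well; cpd (DMSO) pintool-transferred after ~0.5 h at 37 C/5% CO2; 40 h incubation; CellTiter-Glo added, 30 min RT; luminescence read.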

[10] = qHTS assay for identifying genotoxic compounds that show differential cytotoxicity against isogenic chicken DT40 cell lines with known DNA damage response pathways - Rev3 mutant cell line (AID 743014); also: nearly all actives have a fitted effect of over 55% in size; also: potency is read from the fitted curve at half-maximal effect
[11] = qHTS assay for identifying genotoxic compounds that show differential cytotoxicity against isogenic chicken DT40 cell lines with known DNA damage response pathways - Rad54/Ku70 mutant cell line (AID 743015); also: nearly all actives have a fitted effect of over 60% in size; also: potency is read from the fitted curve at half-maximal effect
[12] = qHTS assay to identify small molecule antagonists of the androgen receptor (AR) signaling pathway - cell viability counter screen (AID 743033; also: nearly all actives have a fitted effect of over 45% in size; also: potency is read from the fitted curve at half-maximal effect)
[13] = qHTS assay to identify small molecule antagonists of the androgen receptor (AR) signaling pathway using the MDA cell line - cell viability counter screen (AID 743041; also: nearly all actives have a fitted effect of over 45% in size)
How it was run: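 Viability read by CellTiter-Fluor fluorescence in the same wells as the antagonist screen, added after 15.5 h of a 16 h, 37C exposure. Human breast carcinoma MDA-kb2 AR-luc cells, compounds co-dosed with agonist R1881.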

[14] = qHTS assay to test for compound auto fluorescence at 460 nm (blue) in HepG2 cell free culture (AID 720685)
How it was run: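 Cell-free plates of MEM plus 10% FBS received 23 nL compound or DMSO vehicle; blue-channel (405/460 nm) intensity scored against triamterene as reference fluorophore.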

[15] = qHTS assay to identify small molecule antagonists of the thyroid receptor (TR) signaling pathway - cell viability counter screen (AID 743064); also: nearly all actives have a fitted effect of over 50% in size; also: potency is read from the fitted curve at half-maximal effect
How it was run: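 Rat GH3 pituitary tumor cells stably expressing two TR response elements driving luciferase were plated, rested 4 h, then dosed with library compounds and T3 (1 nM final). After 23.5 h at 37 °C, CellTiter-Fluor was added for 30 min and fluorescence recorded.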

[16] = biological target: Glucocorticoid receptor (Homo sapiens) (UniProt P04150); assay: qHTS assay to identify small molecule agonists of the glucocorticoid receptor (GR) signaling pathway (AID 720691; active = well fitted activation curve with a large enough effect in the signal ratio in the repeat runs, not every such curve was filed as active; the % refers to the signal ratio)
How it was run: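 A HeLa cervical cancer line expressing GR and a glucocorticoid response element-driven beta-lactamase gene is treated with compounds for 18 h; LiveBLAzer B/G FRET substrate is then applied and fluorescence read.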

[17] = biological target: Glucocorticoid receptor (Homo sapiens) (UniProt P04150); assay: qHTS assay to identify small molecule antagonists of the glucocorticoid receptor (GR) signaling pathway (AID 720692; active = well fitted inhibition curve with a large enough effect in the signal ratio in the repeat runs, not every such curve was filed as active; the % refers to the signal ratio)
How it was run: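 GRE-bla HeLa line, dex-stimulated (5 nM final). Compound exposure 18 h, 37 C. Beta-lactamase FRET read after 2 h RT substrate.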

[18] = biological target: Androgen receptor (Homo sapiens) (UniProt P10275); assay: qHTS assay to identify small molecule agonists of the androgen receptor (AR) signaling pathway using the MDA cell line (AID 743040; also: nearly all actives have a fitted effect of over 20% in size)
How it was run: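 Luciferase agonist assay: 16 h compound exposure at 37C without CO2 in MDA-kb2 AR-luc cells, whose MMTV promoter responds to both AR and GR. Luminescence measured after 30 min room-temperature incubation with ONE-Glo.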

[19] = biological target: Androgen receptor (Homo sapiens) (UniProt P10275); assay: qHTS assay to identify small molecule antagonists of the androgen receptor (AR) signaling pathway (AID 743035; active = well fitted inhibition curve with a large enough effect in the signal ratio in the repeat runs, not every such curve was filed as active; the % refers to the signal ratio)
How it was run: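 In this cell-based reporter screen, compounds were tested in concentration series against R1881-activated HEK293 cells expressing beta-lactamase under UAS control; after 16 h at 37C, FRET substrate was added and fluorescence read 2 h later.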

[20] = biological target: Androgen receptor (Homo sapiens) (UniProt P10275); assay: qHTS assay to identify small molecule agonists of the androgen receptor (AR) signaling pathway (AID 743036; active = well fitted activation curve with a large enough effect in the signal ratio in the repeat runs, with a control signal flat, not every such curve was filed as active; the % refers to the signal ratio)
How it was run: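 Quantitative HTS of the Tox21 10K library in HEK293 cells bearing a stably integrated UAS-controlled beta-lactamase reporter. Compound exposure lasted 16 h at 37C. Reporter activity was detected by FRET substrate fluorescence after 2 h at room temperature.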

Measured: Potency

Chain of Androgen receptor (Homo sapiens) (P10275 whole entry, looked up): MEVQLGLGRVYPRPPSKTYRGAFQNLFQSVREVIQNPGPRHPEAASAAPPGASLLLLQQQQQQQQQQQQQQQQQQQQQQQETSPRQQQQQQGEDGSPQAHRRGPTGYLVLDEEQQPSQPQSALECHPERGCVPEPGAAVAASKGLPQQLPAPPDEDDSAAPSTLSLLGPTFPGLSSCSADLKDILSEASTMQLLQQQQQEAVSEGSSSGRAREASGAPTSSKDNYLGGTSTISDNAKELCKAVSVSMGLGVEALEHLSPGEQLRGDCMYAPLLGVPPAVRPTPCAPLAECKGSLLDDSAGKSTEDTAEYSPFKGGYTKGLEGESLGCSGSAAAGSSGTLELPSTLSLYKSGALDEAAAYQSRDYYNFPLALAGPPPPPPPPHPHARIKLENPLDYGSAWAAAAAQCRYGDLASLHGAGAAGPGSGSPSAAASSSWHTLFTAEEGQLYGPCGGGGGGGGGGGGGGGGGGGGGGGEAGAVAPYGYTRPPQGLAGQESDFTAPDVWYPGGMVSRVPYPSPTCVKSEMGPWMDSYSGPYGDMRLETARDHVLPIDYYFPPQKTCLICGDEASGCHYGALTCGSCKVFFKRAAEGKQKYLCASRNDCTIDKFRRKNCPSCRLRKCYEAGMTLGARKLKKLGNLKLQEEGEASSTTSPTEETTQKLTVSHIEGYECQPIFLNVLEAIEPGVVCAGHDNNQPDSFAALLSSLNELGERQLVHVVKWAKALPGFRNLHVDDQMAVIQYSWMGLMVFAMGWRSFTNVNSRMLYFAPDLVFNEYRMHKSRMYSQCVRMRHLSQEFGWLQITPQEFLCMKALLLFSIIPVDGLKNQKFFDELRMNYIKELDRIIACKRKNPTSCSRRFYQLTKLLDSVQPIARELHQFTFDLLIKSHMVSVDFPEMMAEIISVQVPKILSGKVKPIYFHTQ
Chain of Glucocorticoid receptor (Homo sapiens) (P04150 whole entry, looked up): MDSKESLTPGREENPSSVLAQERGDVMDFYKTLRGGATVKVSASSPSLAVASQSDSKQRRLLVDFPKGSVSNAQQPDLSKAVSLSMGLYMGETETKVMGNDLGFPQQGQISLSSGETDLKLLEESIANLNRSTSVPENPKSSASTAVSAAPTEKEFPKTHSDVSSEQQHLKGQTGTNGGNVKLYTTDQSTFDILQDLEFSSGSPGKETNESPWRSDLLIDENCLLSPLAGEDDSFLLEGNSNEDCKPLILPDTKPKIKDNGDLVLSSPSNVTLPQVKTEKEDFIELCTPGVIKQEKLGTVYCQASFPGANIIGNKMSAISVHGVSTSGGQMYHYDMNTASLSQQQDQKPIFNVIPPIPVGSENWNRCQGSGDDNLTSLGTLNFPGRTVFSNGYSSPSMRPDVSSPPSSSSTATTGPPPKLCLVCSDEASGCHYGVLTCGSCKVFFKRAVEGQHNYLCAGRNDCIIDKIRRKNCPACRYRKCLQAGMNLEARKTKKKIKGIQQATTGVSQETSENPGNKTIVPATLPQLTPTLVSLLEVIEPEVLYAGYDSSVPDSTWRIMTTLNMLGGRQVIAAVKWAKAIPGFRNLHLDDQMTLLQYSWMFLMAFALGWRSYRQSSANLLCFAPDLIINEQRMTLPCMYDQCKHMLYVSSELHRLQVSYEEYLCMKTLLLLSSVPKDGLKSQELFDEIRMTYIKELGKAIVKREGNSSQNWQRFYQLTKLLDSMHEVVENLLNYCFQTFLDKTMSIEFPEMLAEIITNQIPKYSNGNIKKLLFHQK

CC1NCCOC1c1ccccc1 (stereo not given)
not listed: [14] | [15] | [16] | [17] | [18] | [19] | [20]
inactive: all other assays above

O=C(O)C(F)(F)C(F)(F)C(F)(F)C(F)(F)C(F)(F)C(F)(F)F
not listed: [9] | [16] | [17] | [18] | [19] | [20]
inactive: all other assays above

Oc1ccc(Cc2ccc(O)cc2)cc1
not listed: [14] | [18] | [19] | [20]
inactive: all other assays above

[O-][Br+2]([O-])O
not listed: [10] | [13] | [14] | [19] | [20]
inactive: all other assays above

Cc1ccc2c(c1)C1CN(C)CCC1N2 (stereo not given)
not listed: [10] | [13] | [14] | [18] | [19] | [20]
inactive: all other assays above

O=C1C2CC=CCC2C(=O)N1SC(Cl)(Cl)Cl (stereo not given)
inactive: [1] | [2] | [3] | [4] | [5] | [14] | [6] | [7]
active: [9] 473 nM and 6.83 µM and 120 nM | [10] 531 nM and 683 nM and 107 nM | [11] 596 nM and 2.42 µM and 135 nM | [15] 6.68 µM and 2.39 µM
inactive and 3.41 µM (active): [12]

C[C@]12C=CC(=O)C=C1CC[C@@H]1[C@@H]2CC[C@@]2(C)[C@H]1CC[C@]2(C)O
active: [9] 23.7 µM | [10] 11.9 µM | [11] 29.8 µM
not listed: [8] | [16] | [17] | [18] | [19] | [20]
inactive: all other assays above

CCCOC(=O)Cc1ccc(OCC(=O)N(CC)CC)c(OC)c1
not listed: [9] | [10] | [16] | [17] | [18] | [19] | [20]
inactive: all other assays above

COc1cccc([C@@]2(O)CCCC[C@@H]2CN(C)C)c1
not listed: [14]
inactive: all other assays above

N#CC(Br)(Br)C(N)=O
active: [10] 61.1 µM | [11] 61.1 µM
inactive: [1] | [2] | [3] | [4] | [5] | [14] | [6] | [7] | [15]

COc1ccccc1OC
not listed: [9] | [14] | [18] | [19] | [20]
inactive: all other assays above

ClCCCCCCCl
not listed: [14] | [18] | [19] | [20]
inactive: all other assays above

C=C1C[C@@H]2[C@H](CC[C@]3(C)C(=O)CC[C@@H]23)[C@@]2(C)C=CC(=O)C=C12
inactive: [1] | [2] | [3] | [4] | [5] | [14] | [6] | [7] | [8] | [13]
active: [9] 7.5 µM | [11] 13.3 µM

CN1COCN(Cc2cnc(Cl)s2)/C1=N\[N+](=O)[O-]
not listed: [10] | [14] | [18] | [19] | [20]
inactive: all other assays above

C/C=C/CC#N
not listed: [8] | [10] | [15] | [16] | [17] | [18] | [19] | [20]
inactive: all other assays above

NC1(c2ccccc2)CCCCC1
active: [9] 60.6 µM | [15] 42.9 µM
not listed: [10] | [11] | [16] | [17] | [18] | [19] | [20]
inactive: all other assays above

N#CN
not listed: [14] | [18] | [19] | [20]
inactive: all other assays above

CON(C)C(=O)Nc1ccc(Br)c(Cl)c1
inactive: [1] | [2] | [3] | [4] | [5] | [6] | [7] | [16] | [12] | [13]
active: [10] 61.1 µM

O=C(CCl)NCO
not listed: [10] | [12] | [16] | [17] | [18] | [19] | [20]
inactive: all other assays above
